Screening data from PubChem BioAssay.
Tgondii IFNg: T. gondii growth inhibition under IFN-gamma | activity change, negative = inhibition, % (test concentration not listed) | AID 1259416 | Toxoplasma gondii growth in IFN-gamma-treated host cells; hits give low values | 69,000 tested, 3.8% active; in the data active = activity change below about -70%, passing the limit was not always enough;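 also: host cells are HeLa cells infected with Toxoplasma gondii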
* = called active by the depositor; ! = not confirmed by another sample. This is one part of a sample in which hits are shown more often than they occur.

Screening Cc1cc(C)cc(NC(=O)C(=O)NCCc2csc(-c3cccc(F)c3)n2)c1 returned Tgondii IFNg -92*.
For COc1ccc(-c2nnc(-c3nc(NCc4cccc(C)c4)c4ccccc4n3)o2)cc1 the results were Tgondii IFNg -48.
For O=C(CNCc1ccc2c(c1)OCCCO2)NCc1ccccc1F the results were Tgondii IFNg 3.
Screening O=C(O)c1cccnc1NCC1CCCO1 (centres undefined) returned Tgondii IFNg -28.
For Cc1cccc(NC(=S)NC(=O)C(C)(C)C)c1 the results were Tgondii IFNg 153.
`CCC(CC(=O)NCc1c(C)n[nH]c1C)c1c[nH]c2ccccc12` (centres undefined) gave Tgondii IFNg 29.
For CN1C(=O)c2cc(NC(=O)c3ccc(C(F)(F)F)cc3)ccc2OC[C@@H]2O[C@@H](CC(=O)NCc3ccc4c(c3)OCO4)CC[C@@H]21 the results were Tgondii IFNg -82*.
For CCCN(c1ccc(F)cc1)c1nc(C(=O)OCC)nc2ccccc12 the results were Tgondii IFNg -49.
For Cc1ccccc1-c1cn[nH]c1C1CCN(C(=O)C2(C)CCCO2)CC1 (centres undefined) the results were Tgondii IFNg 6.
For CC(=O)c1cc(C(=O)N(C)Cc2c(C)noc2C)cs1 the results were Tgondii IFNg -6.
Screening CSc1cccc(NC(=S)NCc2ccc(F)cc2)c1 returned Tgondii IFNg 61.
For FC(F)(F)c1ccc2nc(SCc3cc(Cl)cc4c3OCOC4)[nH]c2c1 the results were Tgondii IFNg -81*.
CCc1ccc(Nc2nc(C(=O)NCCOC)nc3ccccc23)cc1 was read as Tgondii IFNg -54.
`CCn1c(C2CCCN(Cc3cnccc3C(F)(F)F)C2)n[nH]c1=O` (centres undefined) gave Tgondii IFNg 63.
O=C(O)c1ccc(-c2ccc(O)c(F)c2)cc1 was read as Tgondii IFNg 42.
`COC(=O)c1cccc(-n2nnnc2SCC(=O)Nc2ccc(F)cc2)c1` gave Tgondii IFNg -1.
CCOC1COC2(CCCN(C(=O)c3cnccn3)C2)C1 (centres undefined) was read as Tgondii IFNg 6.
Screening Cc1cccc(Nc2nc(-c3nnc(-c4ccccc4)o3)nc3ccccc23)c1C returned Tgondii IFNg -7.
Cc1ccccc1N1CC2(CCCCN2CC2CC2)CC1=O (centres undefined) was read as Tgondii IFNg -9.
`COc1cc(Nc2ncc(F)c(Nc3ccc4c(n3)N(COP(=O)(O)O)C(=O)C(C)(C)O4)n2)cc(OC)c1OC` gave Tgondii IFNg -74*.
For FC(F)(F)c1ccc(Oc2ncnc3c(-c4ccccc4)c(C(F)(F)F)sc23)cc1 the results were Tgondii IFNg -71*.
`O=S(=O)(NCCc1csc(-c2ccc(Cl)cc2)n1)c1ccc(F)cc1F` gave Tgondii IFNg -11.
Screening COc1cccc(CNC(=O)c2c(O)c3cccnc3n(-c3cccc(F)c3)c2=O)c1 returned Tgondii IFNg -98*.
CN1CCN(c2ccc(NC(=O)Nc3ccc(C(F)(F)F)cc3)cc2)CC1 was read as Tgondii IFNg 1.
For O=C(NCc1noc(Cc2ccccc2)n1)c1cccc2ccnn12 the results were Tgondii IFNg 7.
`O=C(CCn1cnc2cc(-c3noc(CCc4c[nH]c5ccccc45)n3)ccc21)N1CCCC1` gave Tgondii IFNg -19.
CC(C)Nc1ncnc2c1CCN(C(=O)[C@H]1CCCO1)CC2 was read as Tgondii IFNg 1.
For O=C(NCCc1csc(-c2ccc(Cl)cc2)n1)c1ccc(F)cc1 the results were Tgondii IFNg -60.
`Cc1ccc(C)c(C(=O)Nc2ccc(-c3nc(Cn4cccn4)c(C)o3)cc2)c1` gave Tgondii IFNg 127.
`COc1ccc(-c2nc3c(s2)CN(S(=O)(=O)c2ccc(C)c(C)c2)CC3)cc1` gave Tgondii IFNg -103*.
`COc1ccc(-c2ccc3[nH]nc(N)c3c2)cn1` gave Tgondii IFNg -73*.
`COc1ccc(NC(=O)N2CCCC(C(=O)c3ccc4c5c(cccc35)CC4)C2)c(C)c1` (centres undefined) gave Tgondii IFNg -3.
Screening CCCc1cc(-c2cc(=O)n3[nH]c(C)c(-c4ccc(OC)c(OC)c4)c3n2)no1 returned Tgondii IFNg -27.
Screening COc1ccc2c(c1)C=C(CNC(Cc1ccsc1)c1ccc(C)cn1)CO2 (centres undefined) returned Tgondii IFNg 13.
For COc1ccc(OC)c(C2CCN(Cc3nnc(-c4ccc(C)n4C)o3)C2)c1 (centres undefined) the results were Tgondii IFNg -1.
CCCN1CCc2nc(SCc3nc(-c4ccc(OC)cc4OC)oc3C)[nH]c(=O)c2C1 was read as Tgondii IFNg 15.
For Cc1ccc(N2CCN(C(=O)c3ncc[nH]3)C(C)C2)cc1 (centres undefined) the results were Tgondii IFNg 2.
For Cc1ccc(Nc2nc3nonc3n3cnnc23)cc1Cl the results were Tgondii IFNg -106*.
For Fc1cnc(N2CCCC3(CC(n4cnnc4)CO3)C2)nc1 (centres undefined) the results were Tgondii IFNg -4.
